# Screening data from PubChem BioAssay.
# Only some compounds are listed: those with a hit (about 1.6% of all), similar ones and a draw of the others.
# KCNQ2 inh: inhibitors of rat KCNQ2 potassium channel; O88943; CHO-K1 KCNQ2, FluxOR thallium flux, 20 min; active compounds read low; B-score at 10 µM; 1.1% of 310,000 active; AID 2156;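 active = fluorescence ratio B-score at most minus 3 library SDs, with starting brightness B-score within 2 library SDs, cut at about -5.5 in these data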
# KCNQ2 pot: potentiators of rat KCNQ2 potassium channel. O88943. CHO-K1 KCNQ2, FluxOR thallium flux fluorescence; active compounds read high. B-score at 10 µM. 0.54% of 310,000 active. AID 2239;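 active = fluorescence ratio B-score at least 3 SD of library B-scores, with initial fluorescence B-score within 3 of them, cut at about 5.3 in these data; same plate scores as AID 2156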;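 note: B-score of peak minus minimum over baseline fluorescence ratio after K+ and Tl+ stimulus; positive B-score means potentiation of KCNQ2 with more thallium influx and brighter signal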
# Kir21 confirm: confirmation of mouse Kir2.1 potassium channel inhibitors; shares compounds with KCNQ2 pot; Kir2.1-expressing cells, FluxOR thallium flux fluorescence; active compounds read low; Tl flux remaining, % of negative control (active compounds read low), % at 10 µM; 41% of 2,300 active; AID 2032;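 active = Primary-screen hit whose thallium flux fell at least 3 control SD below untreated wells in both duplicates, with normal baseline fluorescence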
# HEK293 Tl flux: alters thallium flux in parental HEK293 cells, Kir2.1 counter-screen; FluxOR thallium flux fluorescence; 0% = unstimulated blank wells; shares compounds with KCNQ2 pot; 19% of 2,300 active; FluxOR signal as % of negative control (100 = no effect), % at 10 µM; AID 2105;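 active = dye signal at least 3 control SD above or below untreated wells in both duplicates, raw fluorescence within 3, either direction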;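 note: percent is based on the flux ratio of peak minus minimum fluorescence over baseline F0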
# CHO-K1 ctr: parental CHO-K1 activity in KCNQ2 potentiator counter-screen. shares compounds with KCNQ2 pot. activity increase over 3SD of controls, % at 10 µM. parental CHO-K1 cells, FluxOR thallium flux fluorescence; zero = vehicle mean+3SD, 100% = vehicle-minus-blank window. 43% of 1,200 active;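 active = signal rise of at least 3 SD above the untreated control mean, in both duplicate wells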;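 note: counter screen of KCNQ2 potentiator hits so any rise reflects channel-independent effects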
# KCNQ1 pot spec: tests whether KCNQ2 potentiators also act on human KCNQ1 | shares compounds with KCNQ2 pot | CHO KCNQ1 stable, FluxOR thallium flux fluorescence; beyond 3SD, as % of vehicle-control signal | activation over 3SD threshold, % at 10 µM | 28% of 1,200 active;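 active = fluorescence ratio rise of at least 3 SD of vehicle wells above their mean, in both replicate wells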
# KCNQ2 pot conf: confirmation of rat KCNQ2 potassium channel potentiators; CHO-KCNQ2 cells, FluxOR thallium flux fluorescence; AID 2287; potentiation, less the hit threshold, % at 10 µM; shares compounds with KCNQ2 pot; 68% of 1,200 active;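 active = fluorescence ratio rising 3 SD or more over the vehicle control mean in both replicates, plus primary screen hit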;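 note: peak minus minimum thallium fluorescence divided by baseline after K/Tl stimulus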
# Kir2-1 sel: selectivity of KCNQ2 potentiators: effect on mouse Kir2.1. activity over 3SD threshold, % at 10 µM. HEK293 Kir2.1, FluxOR thallium flux fluorescence. shares compounds with KCNQ2 pot. AID 2345. 2% of 1,200 active;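 active = fluorescence ratio rise of at least 3 SD above the vehicle-control mean, seen in both replicates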
# KCNQ2 W236L MoA: KCNQ2 potentiators acting on retigabine-insensitive rat KCNQ2 W236L mutant; shares compounds with KCNQ2 pot; CHO KCNQ2-W236L, automated patch clamp current; current increase over 3SD of negative controls (%), active compounds read high, % at 25 µM; 10% of 940 active;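 active = current increase at least 3 SD of the untreated controls above them in both duplicate recordings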
# A number is an active result; – = inactive; · = no result shown.
SMILES,KCNQ2 inh,KCNQ2 pot,Kir21 confirm,HEK293 Tl flux,others
CN1CCN(c2ccccc2NC(=O)c2ccc(F)cc2)CC1,–,–,·,·,
Cc1cc(C(=O)NNC(=O)c2ccc(C(F)(F)F)cc2)no1,–,–,·,·,
C(#CCN1CCCC1)CC(c1ccccc1)c1ccccc1,–,·,40%,–,
O=C(CNCC1CCCCC1)Nc1ccc(OC(F)(F)F)cc1,–,15.2,–,–,CHO-K1 ctr=0.6;KCNQ1 pot spec=–;KCNQ2 pot conf=35.0;Kir2-1 sel=–;KCNQ2 W236L MoA=–
Cc1cccc(C(=O)OCC(=O)NCCNC(=O)COC(=O)c2cccc(C)c2C)c1C,–,·,·,·,
O=C(NCCCN1CCOCC1)c1ccc(CSc2ccc(Cl)cc2)cc1,–,–,62.0%,–,
O=C(CN1CCN(c2ccc(F)cc2)CC1)Nc1ccc(S(=O)(=O)N2CCOCC2)cc1,–,–,·,·,
Cc1ccsc1/C=N/NC(=O)C1CC(=O)N(c2ccccc2)C1 (stereo not given),–,·,·,·,
Cc1occc1C(=O)N(C)Cc1nc(-c2ccc(Cl)cc2)no1,–,·,·,·,
COc1ccc(CCNC(=O)COc2cccc3c2OC(C)(C)C3)cc1OC,–,·,52%,–,
O=C(O)Cn1c(=O)c2c3c(sc2n(Cc2ccccc2)c1=O)CCCC3,–,·,·,·,
Nc1ccc2nc(-c3ccc(Cl)cc3)[nH]c2c1,–,–,·,·,
CC(C)(C)C(=O)CSc1ncccn1,–,·,·,·,
Cc1ccc(NC(=O)Nc2ccon2)cc1Cl,–,–,·,·,
COc1ccc(NC(=O)Nc2nnc(Cc3ccc(F)cc3)s2)cc1,–,·,·,·,
Clc1ccc2nc(-c3ccc(Cl)nc3)[nH]c2c1,–,6.9,–,–,CHO-K1 ctr=–;KCNQ1 pot spec=57;KCNQ2 pot conf=5.7;Kir2-1 sel=–;KCNQ2 W236L MoA=3.5%
COc1ccc(CCC(=O)Nc2cc(S(C)(=O)=O)ccc2Cl)cc1,–,·,·,·,
Cc1ccc(CN(CC(=O)N/N=C/c2ccco2)S(=O)(=O)c2ccc(C)cc2)cc1,–,–,·,·,
CCOC(=O)c1ccc(NC(=O)COc2ccc(CNCCO)cc2OCC)cc1,–,–,·,·,
COc1cccc(/C=N/n2c(SC)nnc2-c2ccccc2)c1O,–,5.33,–,–,CHO-K1 ctr=–;KCNQ1 pot spec=–;KCNQ2 pot conf=–;Kir2-1 sel=–
O=C(/C=C/c1ccc(OCc2ccccc2)c(OCc2ccccc2)c1)c1cccnc1,–,·,·,·,
CCOc1ccc(C(C)=O)cc1NC(=O)/C=C\C(=O)O,–,–,·,·,
Cc1nn2c(N)c(-c3ccccc3)cnc2c1-c1ccc(Cl)cc1,–,·,·,·,
Cc1cc(Br)c2c(c1)C(O)(N1CCCCC1C)C(=O)N2 (stereo not given),–,–,·,·,
Cc1ccc(CNC(=O)CN2C(=O)COc3ccc(S(=O)(=O)N4CCCCC4)cc32)o1,–,–,·,·,
SMILES,KCNQ2 inh,KCNQ2 pot,Kir21 confirm,HEK293 Tl flux,others
CCOC(=O)c1sc(=S)n(C)c1NC(=O)c1ccccc1,–,·,·,·,
COc1cc(OC)cc(C(=O)NCCOC23CC4CC(CC(C4)C2)C3)c1,–,·,·,·,
O=C(CCC(=O)OCC(F)(F)C(F)F)Nc1ccccc1F,–,–,·,·,
COc1ccc(S(=O)(=O)Nc2cc(C)ccc2OC)cc1C,–,·,77%,–,
O=C(CCSCc1ccccc1F)N1CCN(c2ccccn2)CC1,–,·,·,·,
CCCCCCCCCn1c2c(c(=N)c3c1CCC3)CCCC2,–,18.9,9.0%,–,CHO-K1 ctr=39.0;KCNQ1 pot spec=–;KCNQ2 pot conf=–;Kir2-1 sel=–;KCNQ2 W236L MoA=–
